Screening results as filed in PubChem BioAssay.
MCF10A rerep: DNA re-replication induction in MCF 10a cells; Potency, µM (series often up to 46.1 µM), without a hit: at the highest dose activity, positive = re-replication, hits mostly activators; hit rate 2.9% among 350,000; MCF 10A DNA re-replication, Hoechst nuclear intensity, 48 h; further: % of control where 0% means no effect; nearly all actives have a fitted effect of over 50% in size
KB-V1 cytotox: kills drug-selected multidrug resistant KB-V1 cells; KB-V1 MDR cells viability, CellTiter-Glo, 72 h; hit rate 3.4% among 400,000; Potency, µM (top dose mostly 46.1 µM), actives largely listed as cytotoxic; further: on the % scale 0 is the no-effect control and ±100 the full control effect; nearly all actives have a fitted effect of over 60% in size
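Following 72 h at 37 degrees C with compound, KB-V1 cell viability was read by CellTiter-Glo luminescence, medium being phenol-red-free DMEM plus 10% FBS; concentration-response parameters came from normalized, curve-fitted qHTS data.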
RGS4 inh: human RGS4 inhibition; P49798; Transcreener GDP fluorescence polarization, RGS4-accelerated GTP hydrolysis; Potency, µM (titrated, usually from 114 µM), inactives show at the highest dose activity change, negative = inhibition, hits mostly inhibitors; hit rate 0.039% among 390,000; AID 504845; further: on the % scale 0 is the no-effect control and ±100 the full control effect; nearly all actives have a fitted effect of over 75% in size
Target sequence (P49798 whole entry, looked up): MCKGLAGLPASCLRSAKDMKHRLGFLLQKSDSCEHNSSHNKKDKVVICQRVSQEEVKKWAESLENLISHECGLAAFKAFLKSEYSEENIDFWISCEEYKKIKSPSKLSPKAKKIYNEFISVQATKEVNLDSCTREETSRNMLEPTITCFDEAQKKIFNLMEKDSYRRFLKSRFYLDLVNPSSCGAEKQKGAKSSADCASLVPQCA
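MLSMR compounds (23 nl, pin-transferred) preincubated 10 min at room temperature with a 500nM (2x) first reagent, then RGS4 at 900nM (2x) plus Transcreener GDP mix added; fluorescence polarization (620/688 nm) read before and after 90 min at 30 °C.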
PTAP TSG101 blk: blocks PTAP/TSG101 interaction to inhibit HIV-1 budding | Fluorescence polarization, FITC-PTAP peptide / Tsg101 binding | Potency, µM (series often up to 115 µM), for inactives: top-dose activity change, negative = inhibition, most hits filed as inhibitors | 340,000 tested, under 10 active | AID 493005; active means well fitted inhibition curve with a large enough effect in the main read-out, with a control signal flat, not every such curve was filed as active; inconclusive means small, poorly fitted or top-dose-only effect, or effect the other way, or a change in a side signal; inactive means no such curve, though single readings can be large or run the other way; further: % of control where 0% means no effect
Target sequence (Q99816 whole entry, looked up): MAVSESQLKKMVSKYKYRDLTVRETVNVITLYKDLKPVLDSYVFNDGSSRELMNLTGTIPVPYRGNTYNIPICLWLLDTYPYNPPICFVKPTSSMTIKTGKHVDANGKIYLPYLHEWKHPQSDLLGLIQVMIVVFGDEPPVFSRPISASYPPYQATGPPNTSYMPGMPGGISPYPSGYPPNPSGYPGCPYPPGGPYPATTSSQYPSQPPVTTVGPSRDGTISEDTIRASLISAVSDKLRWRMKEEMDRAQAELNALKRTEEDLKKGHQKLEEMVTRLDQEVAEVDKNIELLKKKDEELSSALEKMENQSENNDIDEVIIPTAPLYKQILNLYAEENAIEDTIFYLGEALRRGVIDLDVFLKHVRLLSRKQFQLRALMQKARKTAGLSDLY
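Compounds were pin-transferred onto Tsg101 binding domain (10 uM final) in HEPES pH 7.5 buffer, then FITC-PTAP peptide was added at 50 nM final. After 20 min at RT, polarization reported peptide displacement across a qHTS concentration series.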
SW480 rereplic: inducers of DNA re-replication in SW480 colon cancer cells; SW480 DNA re-replication, Hoechst DNA content imaging, 48 h; Potency, µM (highest dose often 46.1 µM), for the others: top-dose re-replication activation, most hits filed as activators; hit rate 1.8% among 340,000; further: % of control where 0% means no effect; nearly all actives have a fitted effect of over 55% in size
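Compounds, transferred as 23 nL by pin tool, were incubated with cells for 48 hr; DNA content per nucleus was then quantified by Hoechst staining and fluorescence plate imaging.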
KB-3-1 cytotox: KB-3-1 parental cell cytotoxicity; KB-3-1 viability, CellTiter-Glo ATP luminescence, 72 h; Potency, µM (doses to about 46.1 µM), most hits filed as cytotoxic; hit rate 1.4% among 400,000; further: on the % scale 0 is the no-effect control and ±100 the full control effect; nearly all actives have a fitted effect of over 60% in size
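Screening of KB-3-1 cells (DMEM, 10% FBS, phenol-red free) ran from lowest to highest compound concentration; after 72 h at 37 °C viability was read luminescently and curves fitted.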
* hit, by the source's call; i = inactive; ? = inconclusive; / = not tested or not shown; ! = not active in a repeat; [ ] = remark or other dose. Most compounds without a hit are left out; they make up all but 6.6% or so of the library. Unless noted, the call rests on the fitted dose curve; in most records, active means well fitted curve in the direction sought with a large enough effect; inconclusive means small, poorly fitted or top-dose-only effect, or another doubt; inactive means no such curve, though single readings can be large; an effect the other way counts as inactive or inconclusive. Potency means the concentration at half of the fitted maximal effect.

SMILES	MCF10A rerep	KB-V1 cytotox	RGS4 inh	PTAP TSG101 blk	SW480 rereplic	KB-3-1 cytotox
CC1CCCCN1S(=O)(=O)c1ccc(C(=O)Nc2nnc(-c3ccco3)o2)cc1 (centres undefined)	21%	5.8µM*	9%	-4%	?	?
COc1ccc(C(=O)NCC(c2ccc3c(c2)OCO3)N2CCN(C)CC2)cc1OC (centres undefined)	/	i	-6%	/	/	i
COc1ccc2[nH]c3c(c2c1)CCN1C(=O)C(CC(=O)NC/C=C(\C)CCC=C(C)C)C[C@H](C(=O)N(C(C)C)C(C)C)[C@@]31C (some centres undefined)	15µM*	?	-12%	-5%	?	?
COCCCNC(=O)/C(C#N)=C1\N=C(NC(=O)c2cccs2)c2ccccc21	0%	i	-12%	-3%	-3%	i
COc1ccc(-c2cc(-c3nnc(COC(=O)CC4CC5CCC4C5)o3)c3ccccc3n2)cc1OC (centres undefined)	?	9.2µM*	-8%	-1%	2.6µM*	?
CCOc1ccccc1CNC(=O)c1cnc2sc(N(CC)CC)nn2c1=O	/	/	18%	/	/	/
COc1ccccc1N=Nc1nc(-c2ccccc2)c(-c2ccccc2)[nH]1	13%	i	-20%	1%	1%	?
COc1ccc(-c2c(C(C)=O)c(C)nc3sc4c(=N)n(N)cnc4c23)cc1	-56%	18µM*	-17%	-1%	?	?
Oc1[nH]c2ccccc2c1N=NC(=S)NCC1CCCO1 (centres undefined)	-25%	12µM*	-2%	-3%	17%	i
Cc1ccc(CNC(=O)CCC(=O)N2CC3CCCN3c3ccccc32)cc1 (centres undefined)	/	?	-14%	/	/	i
O=C(NCc1cccs1)C1CCN(c2nc3ccccc3o2)CC1	-1%	i	-29%	-1%	-3%	i
COc1ccc2nc(N3C(=O)C(O)=C(C(=O)c4ccco4)C3c3ccc(OC)c(OC)c3)sc2c1 (centres undefined)	/	i	/	/	/	i
O=C1c2ccccc2-c2c1c1ccccc1c(=O)n2CCO	?	18µM*	-8%	-1%	24%	i
Cc1ccc(C(=O)N2CCN(c3ccc(NC(=O)COc4ccccc4C)cc3)CC2)cc1	9%	?	11%	-1%	4%	18µM*
CCC12CN(C(=O)c3ccc(C)cc3)CC(CC)(CN(C(=O)c3ccc(C)cc3)C1)C2=O	2%	5.2µM*	-13%	2%	?	i
Nc1ccccc1-c1nc2ccccc2[nH]c1=O	-2%	i	-8%	-5%	?	i
COc1ccccc1NC(=O)c1cc2ccccc2o/c1=N\O	8%	2.6µM*	?	-1%	1%	i
Cc1nnc2c3ccccc3nc(N3CCN(c4ccccc4)CC3)n12	/	i	-17%	/	/	i
Cn1c(-c2ccc(Cl)cc2)ccc(C#N)c1=O	-178%[0.0737 µM]	5.8µM*	2%	-4%	1%	?
CC(C)=CCN1CCN(CCC2=C(C)CCCC2(C)C)CC1CCO (centres undefined)	?	i	5%	-4%	-8%	?
COc1ccc(CCNC(=S)Nc2cc(C)cc(C)c2)cc1	-6%	18µM*	-5%	-2%	2%	i
CCOC(=O)c1ccc(Nc2c(CC)c(C)nc3ncnn23)cc1	?	23µM*	30%	/	1%	i
C=CCn1c(NS(=O)(=O)c2ccccc2)c(S(=O)(=O)c2ccc(C)cc2)c2nc3ccccc3nc21	15µM*	13µM*	-43%	-3%	?	?
O=C(NCCN1CCOCC1)c1cc(-c2ccc(Cl)cc2)on1	-6%	21µM*	8%	-7%	3%	i
Cc1cc(Nc2cccc(C(F)(F)F)c2)nc2ccc(NC(=O)c3cccnc3)cc12	/	?	17%	/	/	?
SMILES	MCF10A rerep	KB-V1 cytotox	RGS4 inh	PTAP TSG101 blk	SW480 rereplic	KB-3-1 cytotox
C[C@@H]1C(c2cccc(Cl)c2)=NN(c2ccc(Br)cc2)[C@H]1C(=O)N1CCOC1=O	?	i	-18%	-3%	3.3µM*	i
Cc1ccc2nc3sc(C(=O)NCc4ccco4)cc3cc2c1	/	i	/	/	/	i
Cc1cc(C(=O)N/N=C/c2c3ccccc3cc3ccccc23)n[nH]1	21µM*	18µM*	6%	-1%	?	?
Cc1cc(C)c2cc(C)c3nnc(SCC(=O)NCc4ccc5c(c4)OCO5)n3c2c1	7%	2.3µM*	3%	-6%	-4%	i
CC(=O)N1CCc2c(sc3c2c(=O)n(CCc2ccccc2)c(=O)n3Cc2ccc(F)cc2)C1	/	?	5%	/	/	?
Cc1cc(-c2cc(C)c(N)cc2C)c(C)cc1N	127%	i	3%	-6%	18µM*	i
C[C@H]1CN([C@@H](C)CO)C(=O)Cc2cc(NC(=O)CCC(F)(F)F)ccc2O[C@H]1CN(C)S(C)(=O)=O	2%	i	-20%	-1%	2%	i
COCC(=O)O[C@]1(CCN(C)CCCc2nc3ccccc3[nH]2)CCc2cc(F)ccc2[C@@H]1C(C)C	-55%	15µM*	-16%[56.9 µM]	-4%	?	?
O=C(C1CCC(C(=O)N2CCc3ccccc32)CC1)N1CCc2ccccc21 (centres undefined)	1%	i	-17%	-1%	-6%	i
O=C(OCc1ccccc1)c1ccc(NCc2cc(O)ccc2O)cc1	?	2.6µM*	-23%	0%	?	3.7µM*
Cc1noc(C)c1CSc1nc2ccccc2c(=O)n1-c1ccc(F)cc1F	13µM*	21µM*	-4%	0%	?	7.3µM*
CCCCCc1c(C)nc(N2CCc3ccccc32)[nH]c1=O	-4%	3.3µM*	-52%	1%	?	?
COc1cc(C(=O)N2CCN(c3ccc([N+](=O)[O-])cc3)CC2)ccc1OCc1c(C)noc1C	-2%	?	-22%	0%	-5%	i
CC(C)(C)n1ncc(Oc2ccccc2[N+](=O)[O-])c(Cl)c1=O	5%	18µM*	-1%	0%	?	i
COc1ccc(C(=O)c2sc3nc(C)cc(-c4cccs4)c3c2N)cc1OC	5.2µM*	?	5%	?	?	i
O=C(c1cc(COc2ccc(-n3cncn3)cc2)on1)N1CCCC1	1%	i	5%	-3%	-4%	i
CCOC(=O)c1[nH]c(C)c(C(=O)Nc2ccc(C)c(F)c2)c1C	12µM*	2.9µM*	-11%	-4%	12µM*	?
CCOC(=O)c1nnn(-c2ccccc2)c1C	3%	i	-11%	-5%	6%	i
